# Only a selection was taken, and hits are over-represented in it overall.
# Artemis inh – Artemis endonuclease inhibitors, primary screen, biochemical, fluorescence intensity, FAM/BHQ-1 hairpin substrate. Protein artemis (Homo sapiens), Q96SD1. recombinant Artemis, quenched FAM hairpin cleavage fluorescence. inhibition, % at 10 µM. actives 0.78% (n = 30,000);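 active = at 10 µM dose, at least 30% inhibition, measured as corrected fluorescence normalized to stimulator and neutral control wells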
# Target sequence (Q96SD1 whole entry, looked up): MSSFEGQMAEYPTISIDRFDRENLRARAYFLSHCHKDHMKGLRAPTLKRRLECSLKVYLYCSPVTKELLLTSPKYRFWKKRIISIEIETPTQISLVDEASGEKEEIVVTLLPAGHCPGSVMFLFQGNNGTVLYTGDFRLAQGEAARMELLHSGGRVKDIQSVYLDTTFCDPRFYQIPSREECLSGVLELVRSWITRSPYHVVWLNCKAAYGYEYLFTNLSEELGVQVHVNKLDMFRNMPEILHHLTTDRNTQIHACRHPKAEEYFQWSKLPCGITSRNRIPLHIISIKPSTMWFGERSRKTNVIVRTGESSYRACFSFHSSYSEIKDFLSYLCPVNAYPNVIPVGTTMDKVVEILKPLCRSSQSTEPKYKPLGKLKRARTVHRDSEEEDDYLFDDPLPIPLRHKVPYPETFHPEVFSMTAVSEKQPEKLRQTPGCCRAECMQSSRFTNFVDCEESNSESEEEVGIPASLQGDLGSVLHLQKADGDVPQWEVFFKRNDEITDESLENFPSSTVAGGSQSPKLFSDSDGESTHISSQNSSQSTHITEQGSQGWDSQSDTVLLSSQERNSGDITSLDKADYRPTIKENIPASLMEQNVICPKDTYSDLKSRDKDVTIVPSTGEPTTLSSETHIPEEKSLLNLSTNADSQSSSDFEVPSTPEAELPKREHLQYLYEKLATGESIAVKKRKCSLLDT
# * = called active by the depositor.
SMILES,Artemis inh
COCCOC(=O)c1c(N)n(Cc2ccc(OC)cc2)c2nc3ccccc3nc12,10.1
Cc1ccc2c(c1)CC1(CN2C)C(=O)NC(=O)N(CCC2=CCCCC2)C1=O (centres undefined),6.4
CC(=O)c1ccc2c(c1)C1C(Cl)C(Sc3ccccc3[N+](=O)[O-])CC1C(c1ccccc1[N+](=O)[O-])N2 (centres undefined),31.0*
CC(C)OC(=O)c1c(N)n(Cc2ccco2)c2nc3ccccc3nc12,5.2
O=C(Cc1ccccc1)OC(COCc1ccccc1)CN1CCOCC1 (centres undefined),-9.7
CCOC(=O)c1c(N)n(CCCOC(=O)c2ccco2)c2nc3ccccc3nc12,24.6
OC1(CN2CCOCC2)C2CC3CC(C2)CC1C3 (centres undefined),0.1
CCCCOC(=O)C1=C(N)OC2=C(C(=O)CC(C)(C)C2)[C@]12C(=O)N(C)c1ccccc12,-9.7
Cc1nc2c(=O)n(C)c(=O)nc-2n(C)n1,78.4*
CCCSP1(=S)NCCCO1 (centres undefined),3.3
COc1nc(NC(C)C)nc(NC(C)C)n1,-7.8
COCCOC(=O)c1c(N)n(Cc2ccco2)c2nc3ccccc3nc12,18.1
CC(C)OCCCNC(=O)c1c(N)n(Cc2cccs2)c2nc3ccccc3nc12,14.6
COc1cccc(-n2c(O)c(C=NCCN3CCOCC3)c(=O)[nH]c2=O)c1,-4.3
COC(=O)c1c(N)n(Cc2ccc(OC)cc2)c2nc3ccccc3nc12,31.0*
O=C1NC(=O)C(CCc2ccccn2)(Cc2ccc3c(c2)OCO3)C(=O)N1CCc1ccccc1 (centres undefined),9.3
OCCOCC#CCN1CCOCC1,-3.5
C#CCNc1ccncc1S(=O)(=O)NC(=O)NC(C)C,-4.7
COC(=O)CCCNC(=O)CN1CC(c2ccccc2)CC1=O (centres undefined),-0.3
COCCCn1c(N)c(C(=O)OCCOC)c2nc3ccccc3nc21,38.0*
CCOc1ccccc1-n1c(O)c(C=NCCCN(CC)CC)c(=O)[nH]c1=O,-5.2
Nc1c(C(=O)NC2CCCC2)c2nc3ccccc3nc2n1CC1CCCO1 (centres undefined),30.6*
Cc1cc(C)c(C(=O)CN2CCOCC2)c(C)c1,0.6
O=C(CCc1nc(-c2ccccc2F)no1)N1CCC2(CC1)OCCO2,-1.4
C(#CCN1CCOCC1)COCc1ccccc1,-2.9

# Screening data: PubChem BioAssay, Sanford-Burnham Center for Chemical Genomics
